{"source": "PubChem BioAssay AID624312", "about": "(National Center for Advancing Translational Sciences (NCATS), 2012)", "biological_target": "Peptidyl-prolyl cis-trans isomerase NIMA-interacting 1 (Homo sapiens) (UniProt Q13526)", "sequence (Q13526 whole entry, looked up)": "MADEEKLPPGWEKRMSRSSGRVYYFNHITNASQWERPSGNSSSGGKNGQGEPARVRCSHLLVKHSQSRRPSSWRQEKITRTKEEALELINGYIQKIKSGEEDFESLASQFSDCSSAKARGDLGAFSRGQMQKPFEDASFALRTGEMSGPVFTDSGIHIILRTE", "assay": "qHTS Assay to Find Inhibitors of Pin1: Hit Validation using Tamra Binding", "conditions": "Pin1 Tamra-peptide displacement, fluorescence polarization, 10 min", "from_the_text": "The unique chemical properties of Pro allow for the adoption of two completely distinct amide bond conformations (cis and trans). Peptidyl-prolyl cis/trans isomerases (PPIases) are evolutionary conserved enzymes that catalyze cis/trans isomerization of peptidyl-prolyl peptide bonds. Distinct from all other PPIases such as cyclophilins and FK506-binding proteins (FKBPs), Pin1 binds a subset of phos.Ser/Thr-Pro-containing proteins using its protein-targeting WW domain and isomerizes only specific phos.Ser/Thr-Pro bonds, which cannot be effectively catalyzed by other known PPIases. […] The goal of this screen is to find small-molecule inhibitors of Pin1 using a fluorescence polarization competition assay.In the primary screen, a HiFluor-488-labeled peptide binds to the active site of Pin1 and can be displaced by compounds. […] To validate the hits using a different read-out, this Tamra binding assays was used against all the hits identified from the primary screen. […]\nBriefly, 2 uL of Pin1 (all columns but column 3, which just receives buffer and serves as negative control) are dispensed into Greiner black solid bottom 1536-well assay plates. […] Finally, plates are transferred to a ViewLux high-throughput CCD imager (PerkinElmer), wherein end-point measurements of fluorescence polarization are acquired. […]", "note": "Results filed as inconclusive are left out. The source made the active and inactive calls. Calls follow the shape of the dose curve; as a rule, active = well fitted inhibition curve with a large enough effect; inconclusive = small, poorly fitted or top-dose-only effect; inactive = no such curve, though single readings can be large or run the other way.", "data": [{"smiles": "Cc1cc2c(C(C)C)c(O)c(O)c(C=O)c2c(O)c1-c1c(C)cc2c(C(C)C)c(O)c(O)c(C=O)c2c1O", "values": [{"measurement": "Potency", "result": "1.69 µM (active)"}]}]}
